Measurements taken from PMC11995724, “Antibiotic target discovery by integrated phenotypic and activity-based profiling of electrophilic fragments” (Cell chemical biology, 2025).
In all, about 3,200 compounds went through this assay and about 110 (3.4%) showed an effect of 50% or more. Shown is part of a subset that was picked to be rich in strong results.

Test system: T1, V. cholerae SAD30
T1 construct: SAD30
Parameters: species or system S. aureus MSSA476 (TSB) or V. cholerae SAD30 (LB); 384-well bacterial growth screen at 25 uM, OD600 relative to DMSO control
Details: relative growth, OD600, LB; 25 µM; inhibitor

| SMILES | % of control remaining [%] |
| --- | --- |
| CC(Cl)C(=O)N(C)Cc1ccccc1 (stereo not drawn) [6-I13, N-benzyl-2-chloro-N-methylpropanamide] | 78.87 |
| COc1cc(OC)c(C(=O)CCl)c(OC)c1 [10-L04, 2-chloro-1-(2,4,6-trimethoxyphenyl)ethan-1-one] | 98.344 |
| O=C(CCl)c1cn(-c2ccc(F)cc2)nn1 [10-F05] | 0.6234 |
| NS(=O)(=O)c1cccc2cc(NC(=O)CCl)ccc12 [5-K16, 2-chloro-N-(5-sulfamoylnaphthalen-2-yl)acetamide] | 109.11 |
| C=CC(=O)N1CCC(C(=O)NCCC2(O)CCCOC2)CC1 (stereo not drawn) [2-B04, N-[2-(3-hydroxyoxan-3-yl)ethyl]-1-(prop-2-enoyl)piperidine-4-carboxamide] | 101.004 |
| CC(Cl)C(=O)NCc1ccon1 (stereo not drawn) [7-I13, 2-chloro-N-[(1,2-oxazol-3-yl)methyl]propanamide] | 79.9604 |
| O=C(CCl)NCCCc1ccccc1 [4-N04, 2-chloro-N-(3-phenylpropyl)acetamide] | 112.487 |
| N#CC(=Cc1ccc(OC(F)F)cc1)C(=O)N1CCCC1 [8-L22, 3-[4-(difluoromethoxy)phenyl]-2-(pyrrolidine-1-carbonyl)prop-2-enenitrile] | 77.0224 |
| C=CC(=O)NC(c1nc(C)cs1)C1CC1 (stereo not drawn) [3-D21, N-[cyclopropyl(4-methyl-1,3-thiazol-2-yl)methyl]prop-2-enamide] | 100.912 |
| C=CC(=O)NCc1ccc2oc(=O)n(C)c2c1 [2-L15, N-[(3-methyl-2-oxo-2,3-dihydro-1,3-benzoxazol-5-yl)methyl]prop-2-enamide] | 88.6519 |
| Cc1ccc(-n2c(C)cc(C(=O)CCl)c2C)cc1F [10-C06, 2-chloro-1-[1-(3-fluoro-4-methylphenyl)-2,5-dimethyl-1H-pyrrol-3-yl]ethan-1-one] | 94.9153 |
| O=C(CCl)c1ccc(F)c(F)c1 [10-L13, 2-chloro-1-(3,4-difluorophenyl)ethan-1-one] | 4.208 |
| CC(Cl)C(=O)Nc1cccc(Cl)c1 (stereo not drawn) [5-H22, 2-chloro-N-(3-chlorophenyl)propanamide] | 106.42 |
| COc1ccc(-n2c(C)c(C)c(C#N)c2NC(=O)CCl)cc1 [4-F20, 2-chloro-N-[3-cyano-1-(4-methoxyphenyl)-4,5-dimethyl-1H-pyrrol-2-yl]acetamide] | 105.413 |
| CC(=O)Nc1cccc(N2C(=O)C=CC2=O)c1 [10-D09, N-[3-(2,5-dioxo-2,5-dihydro-1H-pyrrol-1-yl)phenyl]acetamide] | 85.564 |
| O=C(CCl)c1c[nH]c2ccncc12 [10-K05, 2-chloro-1-{1H-pyrrolo[3,2-c]pyridin-3-yl}ethan-1-one] | 101.305 |
| CCc1ccc(OC(C)C(=O)N2CCN(C(=O)C(C)Cl)CC2)cc1 (stereo not drawn) [6-H16, 1-[4-(2-chloropropanoyl)piperazin-1-yl]-2-(4-ethylphenoxy)propan-1-one] | 86.302 |
| C=CCNC(=O)C(C#N)=Cc1ccc(C)s1 [9-F05, 2-cyano-3-(5-methylthiophen-2-yl)-N-(prop-2-en-1-yl)prop-2-enamide] | 77.8382 |
| Cc1ccc(C(=O)C(C)Cl)cc1C (stereo not drawn) [10-B20, 2-chloro-1-(3,4-dimethylphenyl)propan-1-one] | 99.2792 |
| COc1cc(C=C(C#N)C(=O)Nc2cccc(C)c2)c2c(c1)CC(C)O2 (stereo not drawn) [8-N22, 2-cyano-3-(5-methoxy-2-methyl-2,3-dihydro-1-benzofuran-7-yl)-N-(3-methylphenyl)prop-2-enamide] | 77.7022 |
| N#CC(=Cc1ccc(C#N)cc1)C(=O)N1CCCC1 [9-P21, 4-[2-cyano-2-(pyrrolidine-1-carbonyl)eth-1-en-1-yl]benzonitrile] | 93.8817 |
| C=CC(=O)Nc1ccnn1Cc1cccc(Cl)c1 [1-N14, N-{1-[(3-chlorophenyl)methyl]-1H-pyrazol-5-yl}prop-2-enamide] | 86.3592 |
| C=CC(=O)N1CCOCC1c1noc(C)n1 (stereo not drawn) [3-O11, 1-[3-(5-methyl-1,2,4-oxadiazol-3-yl)morpholin-4-yl]prop-2-en-1-one] | 103.029 |
| O=C(CCl)Cc1c(F)cccc1F [10-O15, 1-chloro-3-(2,6-difluorophenyl)propan-2-one] | 99.7467 |

| SMILES | % of control remaining [%] |
| --- | --- |
| C=CC(=O)Nc1cc(NC(=O)C2(OC)CCOC2)ccc1F (stereo not drawn) [3-D05, N-[4-fluoro-3-(prop-2-enamido)phenyl]-3-methoxyoxolane-3-carboxamide] | 99.5001 |
| Cc1ccc(NC(=O)CCl)cc1[N+](=O)[O-] [4-M13, 2-chloro-N-(4-methyl-3-nitrophenyl)acetamide] | 93.6813 |
| CC(=O)N1CCc2cc(C(=O)C(C)Cl)ccc21 (stereo not drawn) [10-L22, 1-(1-acetyl-2,3-dihydro-1H-indol-5-yl)-2-chloropropan-1-one] | 100.214 |
| CC1(C)C(=O)Nc2ccc(C(=O)CCl)cc21 [10-N21, 5-(2-chloroacetyl)-3,3-dimethyl-2,3-dihydro-1H-indol-2-one] | 35.0672 |
| O=C(CCl)N1C[C@@H]2C[C@H]1CN2c1ccccc1 [5-E22, 2-chloro-1-[(1S,4S)-5-phenyl-2,5-diazabicyclo[2.2.1]heptan-2-yl]ethan-1-one] | 106.756 |
| C[C@H]1CN(C(=O)CCl)CCN1C(=O)c1cscn1 [5-L05, 2-chloro-1-[(3S)-3-methyl-4-(1,3-thiazole-4-carbonyl)piperazin-1-yl]ethan-1-one] | 86.0775 |
| O=C1C=CC(=O)N1c1ccc(F)c(Cl)c1 [10-D15, 1-(3-chloro-4-fluorophenyl)-2,5-dihydro-1H-pyrrole-2,5-dione] | 25.716 |
| C=CC(=O)Nc1cc(CC(C)(C)C)no1 [1-I19, N-[3-(2,2-dimethylpropyl)-1,2-oxazol-5-yl]prop-2-enamide] | 92.9746 |
| N#CC(=Cc1cc2c(cc1[N+](=O)[O-])OCO2)C(=O)NC1CCCCC1 [8-F22, 2-cyano-N-cyclohexyl-3-(6-nitro-1,3-dioxaindan-5-yl)prop-2-enamide] | 83.6846 |
| O=C(CCl)Nc1cccc(S(=O)(=O)N=C2CCCCCN2)c1 [4-D08, N-{3-[(azepan-2-ylidene)sulfamoyl]phenyl}-2-chloroacetamide] | 107.656 |
| O=C(CCl)Nc1ccc(SC(F)F)cc1 [4-B10, 2-chloro-N-{4-[(difluoromethyl)sulfanyl]phenyl}acetamide] | 104.205 |
| Cc1cccc(-n2cc(C(=O)CCl)nn2)c1 [10-L07] | 5.299 |
| C=CC(=O)N1CCC(C(=O)Nc2ccc3c(c2)CCN3C(N)=O)CC1 [3-E16, 5-[1-(prop-2-enoyl)piperidine-4-amido]-2,3-dihydro-1H-indole-1-carboxamide] | 90.5017 |
| Cc1cc(C(=O)CCl)c(C)n1-c1cc(Cl)cc(Cl)c1 [10-I04, 2-chloro-1-[1-(3,5-dichlorophenyl)-2,5-dimethyl-1H-pyrrol-3-yl]ethan-1-one] | 87.746 |
| Cc1ccc(C)c(N2C(=O)C=CC2=O)c1 [10-F13, 1-(2,5-dimethylphenyl)-2,5-dihydro-1H-pyrrole-2,5-dione] | 31.3267 |
| O=C(CCl)Nc1cc(Cl)cc(Cl)c1 [4-K09, 2-chloro-N-(3,5-dichlorophenyl)acetamide] | 84.8825 |
| O=C1CCc2cc(C(=O)CCl)c(F)cc2N1 [10-O20, 6-(2-chloroacetyl)-7-fluoro-1,2,3,4-tetrahydroquinolin-2-one] | 36.6258 |
| O=C(CCl)Cc1c(Cl)cccc1Cl [10-K15, 1-chloro-3-(2,6-dichlorophenyl)propan-2-one] | 45.6653 |
| COc1ccc(C(=O)C(C)Cl)c(OC)c1 (stereo not drawn) [10-J17, 2-chloro-1-(2,4-dimethoxyphenyl)propan-1-one] | 98.0323 |
| O=C(CCl)Cc1cccc(Cl)c1 [10-E17, 1-chloro-3-(3-chlorophenyl)propan-2-one] | 7.481 |
| C=CC(=O)N(CC)CC(=O)N1CC(C)(C)C1c1nccn1C (stereo not drawn) [2-J16, N-{2-[3,3-dimethyl-2-(1-methyl-1H-imidazol-2-yl)azetidin-1-yl]-2-oxoethyl}-N-ethylprop-2-enamide] | 90.3503 |
| C=CC(=O)NC1(c2nc(C3CC3)cc(=O)[nH]2)CCCCC1 [3-H13, N-[1-(4-cyclopropyl-6-oxo-1,6-dihydropyrimidin-2-yl)cyclohexyl]prop-2-enamide] | 88.7374 |
| COC(=O)c1sccc1N1C(=O)C=CC1=O [10-A07, methyl 3-(2,5-dioxo-2,5-dihydro-1H-pyrrol-1-yl)thiophene-2-carboxylate] | 26.4952 |
| O=C1CCCc2cc(C(=O)CCl)ccc2N1 [10-M20, 7-(2-chloroacetyl)-2,3,4,5-tetrahydro-1H-1-benzazepin-2-one] | 94.6035 |
